NS1 inh – qHTS Assay for Inhibitors of Influenza NS1 Protein Function; hit rate 0.4% among 270,000; AID 2326, 2010; Potency, µM (series often up to 46.1 µM); calls by dose curve; further: actives are rising curves; nearly all actives have a fitted effect of over 50% in size
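Recovery from NS1-induced slow growth read by OD600 in budding yeast switched to galactose assay medium (pH 6.0, -URA) at 1:100 dilution. Compound 23 nl per well; the matching strain lacking NS1 serves as control.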
Pf growth 96h – Primary qHTS for delayed death inhibitors of the malarial parasite plastid, 96 hour incubation | P. falciparum luciferase reporter growth, 96 h | Potency, µM (highest dose often 28.7 µM), usual class: inhibitors | hit rate 6.9% among 320,000
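Erythrocytes infected with luciferase-expressing P. falciparum were dispensed at 2% hematocrit and 0.05% parasitemia (final), then incubated with compounds 96 hours at 37 C in 5% CO2. Luminescence after detection reagent addition reported growth.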
Pf growth 48h – Primary qHTS for delayed death inhibitors of the malarial parasite plastid, 48 hour incubation; hit rate 5.9% among 310,000; Potency, µM (top dose mostly 28.7 µM), hits mostly inhibitors; P. falciparum luciferase growth in erythrocytes, 48 h
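First compound was added to culture medium, then infected red cells at 0.1% parasitemia and 2% hematocrit (final). After incubation at 37 C under 5% CO2, luciferase detection reagent was dispensed and light output recorded.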
Shiga inhibitor – A qHTS for Small Molecule Inhibitors of Shiga Toxin. Vero cells, Shiga toxin protein synthesis inhibition reporter. inhibition, % at 38.7 µM. hit rate 9.2% among 290,000. AID 2315, 2010; in the data active means inhibition mostly above about 28%, no sharp cut-off; inactive means mostly below about 43%
Cycloheximide cs – Cycloheximide Counterscreen for Small Molecule Inhibitors of Shiga Toxin. max response, %. cell reporter, cycloheximide protein synthesis inhibition counterscreen. hit rate 12% among 300,000; in the data active means max response mostly above about 13%, no sharp cut-off; inactive means mostly below about 14%; further: read at 38.3 µM for the half of the compounds with a filed dose
Each line names hits and unclear results; the compound was inactive in the other large screens. The list is not random: actives were taken first. Their share in the collection is about 21%. Unless noted, the call rests on the fitted dose curve; in most records, active means well fitted inhibition curve with a large enough effect; inconclusive means small, poorly fitted or top-dose-only effect, or another doubt; inactive means no such curve, though single readings can be large or run the other way.

O=C(c1ccccc1)c1ccc(OCC(=O)N2CCOCC2)cc1	Shiga inhibitor 46 (no result: NS1 inh)
O=C(Nc1cccc(S(=O)(=O)N2CCCCC2)c1)c1ccc2ncsc2c1	Shiga inhibitor 89, Cycloheximide cs 86
CCOC(=O)c1sc(Nc2cccc(C)c2C)nc1C	Pf growth 48h inconclusive
O=C(NC1CCCCC1)C1c2ccccc2C(=O)N1Cc1ccc2c(c1)OCO2 (centres undefined)	Pf growth 48h inconclusive (no result: NS1 inh)
O=[N+]([O-])c1cc([N+](=O)[O-])c(Oc2cc(F)ccc2F)cc1NN1CCCCC1	Pf growth 96h inconclusive, Pf growth 48h inconclusive
O=C(CSc1cccc2cccnc12)Nc1ccccc1F	Pf growth 96h inconclusive, Cycloheximide cs 16
CCCNC(=O)c1nc2ncc(Br)cn2n1	Pf growth 96h 13µM
Cc1onc(-c2ccc(Cl)cc2Cl)c1-c1csc(N/N=C/c2ccccc2)n1	Pf growth 96h inconclusive, Pf growth 48h 3.7µM
CCCCNC(=O)C(CC)(ONc1ccccc1C(F)(F)F)c1ccccc1OC (centres undefined)	Pf growth 96h inconclusive, Pf growth 48h 10µM (no result: NS1 inh, Shiga inhibitor, Cycloheximide cs)
CC(=O)Nc1cccc2c1C(=O)N(c1ccc(OC(C)=O)cc1)C2=O	Pf growth 96h 2.62µM
COc1ccc(-c2csc(-c3cc4ccccc4oc3=N)n2)cc1	none
CCCN(CCO)Cc1ccc2ccccc2c1	none (no result: Pf growth 48h)
Cc1cc(C(=O)NCc2ccccc2F)cs1	Cycloheximide cs 16.1
COc1ccccc1/C=N/NC(=O)C(C)Cn1cnc2ccccc21 (centres undefined)	none
COc1ccc(N2CCN(C(=O)Cn3c(=O)c4cccn4c4cccnc43)CC2)cc1	none
Cc1ccc(OCc2ccc(C(=O)O)o2)cc1C	Pf growth 96h inconclusive, Shiga inhibitor 69, Cycloheximide cs 71
COC(=O)CSc1nc(C)cc(C)c1C#N	Pf growth 96h inconclusive
Cc1cccc(N(CC(=O)NC(C)(C)C)C(=O)CNC(=O)c2cccs2)c1C	Pf growth 96h inconclusive, Pf growth 48h inconclusive
c1coc(CNc2c3c(nc4ncnn24)CCCC3)c1	none
COC(=O)N1CCN(c2ccc(C)c(C)c2)CC1	Cycloheximide cs 23 (no result: NS1 inh)
COc1ccc2c(c1)CCc1c(C(=O)NCc3cccnc3)noc1-2	Cycloheximide cs 12.2
CCOc1cc(/C=N/NC(=O)C(C)Sc2ccccn2)ccc1O (centres undefined)	none
COc1ccccc1Oc1ccc(N2CC(C(=O)OCC(=O)c3ccccc3)CC2=O)cc1 (centres undefined)	none
c1nnc(NCNc2nncs2)s1	none (no result: Pf growth 96h, Pf growth 48h, Shiga inhibitor, Cycloheximide cs)
COc1ccccc1CCNC(=O)C1CCC(=O)N(Cc2cccc(F)c2)C1 (centres undefined)	Pf growth 96h inconclusive, Shiga inhibitor 37, Cycloheximide cs 20
Cc1c(C(=O)Nc2ccc3c(c2)OCO3)sc2nc(-c3ccccc3)cn12	Pf growth 96h inconclusive, Pf growth 48h 13µM
CC(Sc1nnnn1C)C(=O)Nc1ccc2c(c1)OCCO2 (centres undefined)	Shiga inhibitor 114.9, Cycloheximide cs 29.2 (no result: NS1 inh)
CCCCNC(=O)NCCN1CCOCC1	none
CCN1CCN(CC(=O)Nc2ccc(OC(F)(F)F)cc2)CC1	none (no result: Pf growth 48h)
C=CCc1cccc(CNc2ccc(S(=O)(=O)Nc3nccnc3OC)cc2)c1O	Pf growth 96h inconclusive
O=C(CSc1nc2ccc([N+](=O)[O-])cc2s1)NC1CCS(=O)(=O)C1 (centres undefined)	Pf growth 96h inconclusive, Pf growth 48h inconclusive (no result: NS1 inh)
Cn1cc(CN2CCC[C@H]2CO)c(-c2cccc(Cl)c2)n1	Pf growth 96h inconclusive, Cycloheximide cs 27
CCC(=O)c1c(NC(C)C)cc(C)oc1=O	Pf growth 96h inconclusive, Pf growth 48h inconclusive (no result: NS1 inh)
Cc1ccc([N+](=O)[O-])cc1N=C(c1cccc(Br)c1)N1CCOCC1	Pf growth 96h 13µM, Pf growth 48h inconclusive
O=C(NCc1ccccc1)Nc1cccn(Cc2ccccc2Cl)c1=O	Pf growth 96h inconclusive, Pf growth 48h inconclusive, Shiga inhibitor 50.3
COc1ccc(N2CCN(C(=O)CSc3ncnc4c3cnn4-c3ccccc3C)CC2)cc1	Pf growth 96h 6.57µM
Cc1nc(-c2ccc(S(=O)(=O)N3CCOCC3)cc2)cs1	Pf growth 96h inconclusive
C=CCc1cccc(/C=N/NC(=O)c2ccccc2Br)c1O	Pf growth 96h inconclusive, Pf growth 48h inconclusive, Shiga inhibitor 50 (no result: NS1 inh)
CC(C)C/C=C1\CCc2c([nH]c3ccccc23)C1=O	Shiga inhibitor 88.4, Cycloheximide cs 45.9
O=C(Nc1ccccc1C(=O)NCCCN1CCOCC1)c1ccc(Cl)cc1	Pf growth 96h inconclusive
CN(C)c1ccc(CN(C(=O)c2cc3ccccc3oc2=O)C2CCS(=O)(=O)C2)cc1 (centres undefined)	Pf growth 96h inconclusive, Shiga inhibitor 62.5, Cycloheximide cs 47.5
COc1cccc(C(=O)N/N=C(/CCC(=O)O)c2ccccc2)c1	Shiga inhibitor active, Cycloheximide cs 52.4
CC1(C)CC2CC(C)(CN2/C=C2/CCCCC2=O)C1 (centres undefined)	Pf growth 48h inconclusive
COc1ccccc1NC(=O)C(C)N1CCN(C/C=C/c2ccccc2)CC1 (centres undefined)	Pf growth 48h 13µM
CCC(Oc1ccccc1)C(=O)N1CC(C)CC(C)C1 (centres undefined)	none
CC[C@@]1(O)C(=O)OCc2c1cc1n(c2=O)Cc2cc3c(NC(=O)CN)cccc3nc2-1	Pf growth 96h 7.4µM, Pf growth 48h inconclusive
CCN(Cc1ccncc1)C(=O)CCc1nnc(CCC2CCCCC2)o1	Pf growth 96h inconclusive, Pf growth 48h inconclusive, Shiga inhibitor 39, Cycloheximide cs 23
COc1ccc(-c2csc3ncnc(N4CCN(CCO)CC4)c23)cc1	none
O=C(CN1CCCCCC1)Nc1cccc2c1OCO2	Pf growth 96h 1µM
COc1ccc(Cc2nnc(SCC(=O)Nc3ccccc3)[nH]c2=O)cc1	none (no result: NS1 inh, Shiga inhibitor, Cycloheximide cs)
Cc1ccc(-c2csc(N=C(N)N)n2)c(C)c1	Pf growth 96h inconclusive, Pf growth 48h inconclusive, Shiga inhibitor 37, Cycloheximide cs 36
COc1cc(CC(NC(C)=O)C(=O)NC2CCN(C(=O)C3CC3)CC2)cc(OC)c1 (centres undefined)	none
Fc1ccccc1-c1nc(-c2ccccc2)no1	Shiga inhibitor 68, Cycloheximide cs 40
CCc1ccccc1S(=O)(=O)Cc1ccc(C(=O)NCc2cccs2)o1	Pf growth 96h inconclusive, Pf growth 48h inconclusive (no result: NS1 inh)
COc1ccc(C2CC(=O)C(C=NCCN3CCNCC3)=C(O)C2)cc1OC (centres undefined)	Pf growth 96h 13µM
CC1(c2nnc(-c3cccc(Cl)c3)o2)CC(c2cccc([N+](=O)[O-])c2)=NO1 (centres undefined)	none
O=C(Nc1ccccc1)C1CCCN(C(=O)c2ccc(F)cc2)C1 (centres undefined)	Pf growth 48h inconclusive (no result: NS1 inh, Shiga inhibitor, Cycloheximide cs)
COCCn1nnnc1C(c1ccccc1)N1CCN(c2ccccc2)CC1 (centres undefined)	Pf growth 96h inconclusive
COc1ccc(OC)c(NC(=O)c2cnc3n(c2=O)CCS3)c1	Pf growth 96h 8.28µM (no result: Pf growth 48h)
COc1ccc(-n2nc(C(=O)NCC(=O)N3CCC4(CC3)OCCO4)c3ccccc3c2=O)cc1Cl	Shiga inhibitor 54, Cycloheximide cs 23
